# Compound activity (PubChem)
# An excerpt weighted towards active compounds, which were near 4.1% of everything screened.
# DAX1 inh-1 – DAX1 (NR0B1) inhibitors on StAR promoter, primary screen, cell-based, luminescence, SF-1 (NR5A1), full-length DAX-1 | HEK293T StAR-luciferase reporter, SF-1/DAX-1 repression relief | inhibition, % at 6.8 µM | 370,000 tested, 1.1% active | AID 652010, 2013;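 active = inhibition above the mean over all tested compounds plus 3 SD, cut at about 3.6% in these data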;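 also: 0% = DAX-1 cells with DMSO and 100% = cells lacking DAX-1 with DMSO; higher inhibition means more luminescence from relief of DAX-1 repression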
# hgDAF-12 ag – H. glycines DAF-12 receptor agonists, primary screen, cell-based, luminescence, HEK293, GAL4 fusion, UAS-luciferase | Nuclear hormone receptor DAF-12 (Heterodera glycines), GAL4 fusion | HEK293 GAL4-hgDAF12 UAS-luciferase reporter, agonist luminescence; normalized to butyrate control | activation, % at 6.8 µM | 370,000 tested, 1.8% active | AID 687014, 2013;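 active = activation above a cutoff set at the mean of all screened compounds plus 3 SD, cut at about 10% in these data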;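 also: 0% = DMSO wells and 100% = sodium butyrate wells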
# ssDAF-12 act – S. stercoralis DAF-12 nuclear receptor activators, primary screen, cell-based, luminescence, HEK293, GRIP1 co-expression, lit1-tk-luc | HEK293 ssDAF-12/GRIP1 lit1-tk-luc reporter; % of 3 µM dafachronic acid response | AID 652126, 2013 | 370,000 tested, 1% active | activation, % at 6.8 µM | Nuclear hormone receptor DAF-12 (Strongyloides stercoralis);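 active = activation above the mean over all tested compounds plus 3 SD, cut at about 0.9% in these data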;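 also: 0% = DMSO-only wells and 100% = 3 µM delta7-dafachronic acid wells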
# DAX1 inh-2 – DAX1 (NR0B1) inhibitors, primary screen, cell-based, HEK293, Gal4-DAX1, luciferase luminescence; Nuclear receptor subfamily 0 group B member 1 (Homo sapiens), P51843; inhibition, % at 6.75 µM; HEK293 Gal4-DAX1 luciferase reporter; 340,000 tested, 0.99% active;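 active = inhibition above the mean over all tested compounds plus 3 SD, cut at about 4.2% in these data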;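 also: 0% = DAX1-transfected cells with DMSO and 100% = empty-vector control cells with DMSO; inhibition shows as a rise in luminescence from relieved DAX1 repression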
# Target sequence (P51843 207-470 limits assumed): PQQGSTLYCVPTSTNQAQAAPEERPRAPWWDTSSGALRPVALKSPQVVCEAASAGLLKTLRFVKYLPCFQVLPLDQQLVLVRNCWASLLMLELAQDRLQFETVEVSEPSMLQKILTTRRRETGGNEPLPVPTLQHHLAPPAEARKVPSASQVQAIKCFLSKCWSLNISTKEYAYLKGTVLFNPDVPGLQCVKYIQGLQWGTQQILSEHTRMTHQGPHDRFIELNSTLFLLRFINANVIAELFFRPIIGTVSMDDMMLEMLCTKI
# hcDAF-12 act – H. contortus DAF-12 nuclear receptor activators, primary screen, cell-based, luminescence, HEK293, lit1-tk-luc reporter | HEK293 hcDAF-12 lit1-tk-luc reporter; 0% DMSO, 100% Δ7-dafachronic acid | activation, % at 6.8 µM | 370,000 tested, 1.4% active | AID 652067, 2013;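 active = activation above the mean of all tested compounds plus 3 SD, cut at about 5.5% in these data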;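 also: 100% = response to 3 µM Δ7-dafachronic acid high control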
# Starred values were filed as active, the others as inactive; x = no result shown.
SMILES,DAX1 inh-1,hgDAF-12 ag,ssDAF-12 act,DAX1 inh-2,hcDAF-12 act
Cn1c(Nc2ccc(F)cc2)nc2ccccc21,0,0,0,0,-1
CC(C)(C)NC(=O)CSc1nnc(-c2ccccc2)c(-c2ccccc2)n1,x,x,x,-2,x
CN1CCN(c2ccccc2NC(=O)c2ccc(Br)o2)CC1,-1,2,-1,0,0
O=C(O)c1cc(-c2cc3ccccc3o2)nn1-c1ccccc1,0,2,2.5*,1,5.8*
CCc1ccc(Cn2nnc(C(=O)Nc3cccc(C)c3)c2N)cc1,0,3,-1,4.3*,-1
COCCNC(=O)c1cn(C)c2ccc(S(=O)(=O)N(C)C3CCCCC3)cc2c1=O,0,-2,-1,6.5*,-1
O=C(NC1CCCCC1)N(Cc1cc2cc3c(cc2[nH]c1=O)OCCO3)C1CCCCC1,-1,-3,-1,4.8*,-2
CC1Oc2ccccc2N(CC(=O)NCc2ccc3c(c2)OCO3)C1=O (stereo not drawn),1,11*,0,1,2
Cc1ccc(NC(=O)[C@@H]2CC(=O)O[C@@H]2c2ccccc2)cc1C,-1,2,-2,x,0
CCc1sc(C(=O)Nc2ccc3c(c2)OCCO3)cc1Br,7.1*,11*,0,1,2
CCCCc1cc(=O)oc2cc(C)cc(OCC(=O)N3CCC(C(N)=O)CC3)c12,-1,1,-1,1,-1
CCOc1ccc(NC(=O)C(CC(=O)O)Cc2ccccc2)cc1 (stereo not drawn),0,1,-1,0,-1
CCOC(=O)[C@@H]1[C@H]2COc3ccc(Br)cc3[C@@H]2N2C(=O)N(c3ccc(F)cc3)C(=O)[C@]12C,2,-2,-1,1,-2
Cc1nn(CCC(=O)NNC(=O)Nc2ccccc2F)c(C)c1[N+](=O)[O-],0,-1,-1,x,1
CC1OC(Nc2cccc3ccccc23)C(O)C(O)C1O (stereo not drawn),-2,2,1.8*,-1,2
O=C(Oc1ccc2c(-c3ccccc3)cc(=O)oc2c1)c1cccs1,0,6,-2,4.4*,0
Cc1cc(C(=O)NCCc2ccccc2)c2cc(F)ccc2n1,1,2,0,2,0
C=CCN1C(=O)[C@@H](CC(=O)NCc2cccc3ccccc23)[C@]2(C(=O)OC)CCCCC=C12,0,-6,-2,x,0
O=C(O)c1ccc(/C=N/Nc2cccc(C(F)(F)F)c2)cc1,4.3*,3,-1,0,1
NC(=O)CSc1nc(C2CC2)nc2sc3c(c12)CCCC3,1,12*,-1,5.6*,2
N#CC1(Nc2ccc(C(=O)O)cc2)CCCC1,2,0,0,2,-1
Cc1cc2nc(-c3ccc(Cl)cc3)c(Cc3cccc(Cl)c3)n2c(C)c1Br,2,3,1.1*,x,3
CC(=O)Nc1ccc(Cl)cc1C(=O)O,0,0,0.9*,1,0
CN(C)C(CNC(=O)CCc1nc2ccccc2s1)c1ccccc1 (stereo not drawn),0,-2,0,5.5*,-2
Cc1cnc(NC(=O)CCN2C(=O)C3CCCCC3C2=O)s1 (stereo not drawn),0,2,-1,6.7*,-1
SMILES,DAX1 inh-1,hgDAF-12 ag,ssDAF-12 act,DAX1 inh-2,hcDAF-12 act
Cc1cccc(N2CCN(CC(O)COc3ccc(Cl)cc3)CC2)c1 (stereo not drawn),0,-2,-1,1,-2
Cc1cc(Cl)ccc1OCC(=O)NNC(=O)C1CCCO1 (stereo not drawn),0,2,-1,0,0
O=C1CCC2(CCCCC2)N1CCCO,-1,-3,0,x,0
Cc1cccc(OCC(=O)Nc2cc(C)c(C)cc2O)c1,1,3,0,-1,3
CCc1c(C)nc(SCC(=O)N2CCCCC2C)[nH]c1=O (stereo not drawn),1,0,-1,0,0
Cc1cc(Nc2ccc(F)c(Cl)c2)n2ncnc2n1,0,2,-1,4.5*,-3
CN(CC(=O)N1CCN(c2ncccn2)CC1)S(=O)(=O)c1ccc(Cl)cc1,1,-2,2.2*,0,-1
Cc1ccc(-n2nc(C)c(C(=O)N3CCN(C(=O)c4ccco4)CC3)c2-n2cccc2)cc1,-1,2,-2,1,-3
CCOc1ccc2nc(NC(=O)Cc3cccs3)sc2c1,x,x,x,0,x
CCCc1cc2c(O)ccc(O)c2c(=O)o1,-2,-2,-1,x,-1
CS(=O)(=O)c1ccc2nc(NC(=O)Oc3ccccc3)sc2c1,-1,3,-1,2,-2
COCCCN1C(=O)[C@H](CC(=O)NCC2CCCCC2)[C@]2(C(=O)OC)CCCCC=C12,0,-2,-1,x,-1
C=CCOc1nc(-c2ccccc2Cl)nc2ccccc12,0,1,1.4*,3,2
CS(=O)(=O)c1nsc2nc(=O)c(/C=C3\C=Nc4ccccc43)c(N)n12,0,1,1.0*,-1,1
Cc1cc2c(C)ccc(C)c2nc1SCC(=O)c1cccs1,0,-2,-2,0,1
CN(C(=O)c1cc(C(=O)N(C)c2ccccc2)cc([N+](=O)[O-])c1)c1ccccc1,-1,0,-2,4.3*,-3
O=C(C[C@H]1C[C@H](C(=O)N2CCOCC2)[C@@]2(CCC3CCCC3)c3[nH]c4cc(-c5ccco5)ccc4c3CCN2C1=O)NCCN1CCOCC1,3.7*,-6,-1,0,-2
O=C(Cc1cccs1)N/N=C/C(Cl)=C/c1ccccc1,2,12*,-1,1,3
CCCOc1ccc(CN2CCOCC2)cc1OC,0,-1,-1,5.3*,-1
COc1ccc(-c2cc3ccccc3[nH]2)cc1,2,9,0,3,5.6*
C[C@@H](C(=O)Nc1cccnc1)n1c(=O)[nH]c2ccccc2c1=O,1,0,-2,0,1
Cc1ccc(C(=O)Nc2nc(C)c(C)s2)o1,3,13*,-1,2,4
Cc1ccc(C(=O)/C=C/Nc2cccc([N+](=O)[O-])c2)o1,1,11*,0,0,5.8*
CC(C)CN1C(=O)C[C@]2(C(=O)N(C)c3ccc(NS(=O)(=O)C4CC4)cc32)C1c1ccccc1 (stereo partly drawn),-1,-1,0,x,-1
CCCCNS(=O)(=O)/C=C/c1ccc(F)cc1CNC(=O)OC(C)(C)C,-1,-1,-2,x,-2
CN1C(=O)c2cc(NC(=O)Nc3ccccc3F)ccc2OC[C@H]2O[C@@H](CC(=O)NCc3ccc(-c4ccccc4)cc3)CC[C@@H]21,0,0,-2,x,0
C=CCNC(=O)c1nc2ccccc2s1,0,4,0,1,3
